ELG1 DNA repair: qHTS screen for small molecules that inhibit ELG1-dependent DNA repair in human embryonic kidney (HEK293T) cells expressing luciferase-tagged ELG1. AID 504467, 2011. 2.3% of 330,000 active. Potency, µM (top dose mostly 46.1 µM), actives largely listed as inhibitors. HEK293T ELG1-luciferase reporter, luminescence, 16 h; DNA damage induced by 5-fluorouridine; also: nearly all actives have a fitted effect of over 55% in size
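Overnight (16 hr) co-exposure of 2,000 cells/well to 5-fluorouridine and compound at 37 °C preceded detection. Luciferase was quantified via ONE-Glo luminescence; loss of signal denotes inhibition.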
TRPV1 ag: HTS Assay for Compounds that Act as Agonists of the Vanilloid Receptor 1; TRPV1-expressing cells, Fluo-8 calcium influx, agonist mode; activation, % at 8.33 µM; 0.19% of 320,000 active; AID 540275, 2011; in the data active = activation above about 80%; inconclusive = between about 30% and that limit
Target sequence (Q8NER1 whole entry, looked up): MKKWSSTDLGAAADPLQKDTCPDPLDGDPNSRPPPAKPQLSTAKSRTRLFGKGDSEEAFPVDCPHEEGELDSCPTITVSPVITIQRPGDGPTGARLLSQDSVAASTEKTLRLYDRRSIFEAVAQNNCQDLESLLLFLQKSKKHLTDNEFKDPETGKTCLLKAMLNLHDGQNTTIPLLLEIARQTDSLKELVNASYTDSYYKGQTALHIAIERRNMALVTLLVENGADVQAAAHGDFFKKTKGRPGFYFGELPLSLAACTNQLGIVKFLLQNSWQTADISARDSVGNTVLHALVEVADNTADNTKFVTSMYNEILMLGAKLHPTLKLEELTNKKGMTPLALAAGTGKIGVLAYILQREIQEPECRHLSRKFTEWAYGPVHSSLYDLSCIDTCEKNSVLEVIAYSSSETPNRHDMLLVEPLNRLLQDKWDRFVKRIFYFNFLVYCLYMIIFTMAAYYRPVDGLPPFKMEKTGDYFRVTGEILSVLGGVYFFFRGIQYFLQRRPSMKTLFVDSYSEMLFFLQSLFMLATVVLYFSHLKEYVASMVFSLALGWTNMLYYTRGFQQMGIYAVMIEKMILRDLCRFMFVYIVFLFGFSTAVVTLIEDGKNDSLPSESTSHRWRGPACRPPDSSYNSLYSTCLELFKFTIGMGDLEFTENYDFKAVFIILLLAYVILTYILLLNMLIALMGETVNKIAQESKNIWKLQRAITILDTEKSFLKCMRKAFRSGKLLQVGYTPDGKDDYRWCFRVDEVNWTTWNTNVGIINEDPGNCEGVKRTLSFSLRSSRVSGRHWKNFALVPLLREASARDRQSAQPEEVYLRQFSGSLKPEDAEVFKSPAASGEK
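Fluo-8 calcium influx in TRPV1-expressing cells, kinetic read (ex 480/em 520 nm). Compound added and read 3 min for agonist activity, followed by capsaicin at EC20 final and 2 min further read for enhancement.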
FUS suppressor: qHTS for Suppressors of FUS Proteinopathy: Primary screen using FUS-linked yeast assay | Potency, µM (top dose mostly 76.6 µM), hits mostly activators | 0.24% of 390,000 active | S. cerevisiae FUS-expressing, growth rescue, OD600, 24 h; also: nearly all actives have a fitted effect of over 55% in size
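Toxicity suppression screen in FUS-yeast. Cells induced with 2% galactose, starting OD 0.005, treated 24hr at 30C with compounds at multiple final concentrations; growth by OD600.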
TRPV1 PAM: HTS Assay for Compounds that Act as Potentiators of the Vanilloid Receptor 1; Transient receptor potential cation channel subfamily V member 1 (Homo sapiens), Q8NER1; TRPV1-expressing cells, Fluo-8 calcium influx, capsaicin EC20 potentiation; potentiation, % at 8.33 µM; 0.02% of 320,000 active; in the data active = potentiation above about 80%; inconclusive = between about 30% and that limit
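Fluo-8 calcium influx in TRPV1-expressing cells, kinetic read (ex 480/em 520 nm). Compound added and read 3 min for agonist activity, followed by capsaicin at EC20 final and 2 min further read for enhancement.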
Giardia kill: Small Molecules that selectively kill Giardia lamblia: qHTS | Giardia lamblia trophozoite viability | activity change, % at 7.66 µM, hits read low | 0.15% of 340,000 active | AID 540267, 2011; in the data active = activity change below about -80%; inconclusive = between about -30% and that limit;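 also: parasites exposed to compound for two days anaerobically before the ATP read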
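Media and compound were dispensed first, then trophozoites at 100 cells/well; plates sat 48 hrs at 37 deg C without oxygen before ATP luminescence reagent was added and read after 15-30 min at room temperature.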
Each line names hits and unclear results; the compound was inactive in the other large screens. Hits are enriched below; roughly 2.3% of the tested compounds scored in any of these assays. Unless noted, calls follow the shape of the dose curve; as a rule, active = well fitted curve in the direction sought with a large enough effect; inconclusive = small, poorly fitted or top-dose-only effect, or another doubt; inactive = no such curve, though single readings can be large; an effect the other way counts as inactive or inconclusive.

O=c1oc2cc(O)ccc2cc1-c1nc2ccccc2o1	none (no result: ELG1 DNA repair, TRPV1 ag, TRPV1 PAM, Giardia kill)
COc1ccc(-n2c(/C=C/c3cccc4ccccc34)nc3ccccc3c2=O)cc1Cl	none (no result: ELG1 DNA repair, TRPV1 ag, TRPV1 PAM, Giardia kill)
CCOC(=O)c1ccc(NC(=O)CSc2c3c(nc4cc(Cl)ccc24)CCCC3)cc1	none (no result: ELG1 DNA repair, TRPV1 ag, TRPV1 PAM, Giardia kill)
O=C(Nc1cccc(S(=O)(=O)N2CCOCC2)c1)c1ccc2c(=O)n3c(nc2c1)CCCCC3	ELG1 DNA repair 12µM, TRPV1 ag inconclusive
COc1ccc(-c2cn3nc(SCC(=O)Nc4cccc(C)c4C)ccc3n2)cc1	none (no result: ELG1 DNA repair, TRPV1 ag, TRPV1 PAM, Giardia kill)
COc1ccc(CN2CCN(C(=O)c3cc(-c4cccnc4)nc4ccc(Cl)cc34)CC2)c(OC)c1OC	ELG1 DNA repair 9.2µM
O=C(CSc1nnc(-c2ccccn2)n1-c1ccccc1)Nc1ccc2c(c1)OCCO2	none (no result: ELG1 DNA repair, TRPV1 ag, TRPV1 PAM, Giardia kill)
Cc1cc(C(=O)COC(=O)CC2Sc3ccccc3NC2=O)c(C)n1-c1cccc(C(F)(F)F)c1 (configuration not stated)	FUS suppressor inconclusive
O=C(N/N=C/c1cccc(O)c1)c1cc(-c2ccccc2)nc2ccccc12	ELG1 DNA repair inconclusive, FUS suppressor inconclusive
COc1ccccc1-c1cc(C(=O)N/N=C/c2sccc2C)c2ccccc2n1	ELG1 DNA repair 12µM
Cc1ccc(-c2csc(NC(=O)c3ccc([N+](=O)[O-])o3)n2)cc1	TRPV1 ag inconclusive, Giardia kill -95.3
COc1ccc(/C=C2\Sc3ccc(C(=O)NC4CC4)cc3N(C)C2=O)cc1OC	ELG1 DNA repair 12µM, FUS suppressor inconclusive
NC(=O)c1ccc(N2CCCCCC2)c([N+](=O)[O-])c1	none
Cc1ccc(C)c(N2CCN(C(=O)C3CCN(S(=O)(=O)c4cn(C)cn4)CC3)CC2)c1	none (no result: ELG1 DNA repair, TRPV1 ag, TRPV1 PAM, Giardia kill)
CCOc1cc2[nH]c(=O)n(CCCCC(=O)N3CCN(c4ccccc4OC)CC3)c(=O)c2cc1OCC	none (no result: ELG1 DNA repair, TRPV1 ag, TRPV1 PAM, Giardia kill)
CCCCOc1ccc(C(=O)Nc2ccncc2)cc1	ELG1 DNA repair inconclusive, TRPV1 ag 93.1
Cc1cc(C)cc(C(=O)Nn2cnnc2)c1	TRPV1 PAM 82
CC(C)(C)OC(=O)NCc1ccc(CNC(=O)c2[nH]cnc2C(=O)Nc2ccccc2F)cc1	none (no result: ELG1 DNA repair, TRPV1 ag, TRPV1 PAM, Giardia kill)
CN(Cc1ccccc1)C(=O)c1ccc([N+](=O)[O-])o1	Giardia kill -87.0
Cc1cc(NC(=O)c2cc(-c3ccncc3)nc3c(C)cccc23)no1	ELG1 DNA repair 9.2µM
COc1ccc([C@@H]2[C@@H]3C(=O)N(C(C)(C)C)C(=O)[C@@H]3[C@]3(Cc4ccccc4)C(=O)N(c4cccc(C)c4)C(=O)N23)cc1	FUS suppressor 28.2µM
O=C(Nc1cccc(S(=O)(=O)N2CCOCC2)c1)c1ccc(Cl)nc1	ELG1 DNA repair inconclusive (no result: TRPV1 ag, TRPV1 PAM)
O=C(/C=C\c1ccc2c(c1)OCO2)NC1CC(=O)N(c2ccc(F)cc2)C1 (configuration not stated)	none (no result: ELG1 DNA repair, TRPV1 ag, TRPV1 PAM, Giardia kill)
CCc1nn(CC(=O)Nc2ccc(NC(C)=O)cc2)c(=O)c2cc3sccc3n12	none (no result: ELG1 DNA repair, TRPV1 ag, TRPV1 PAM, Giardia kill)
CCCC(C)C(=O)Nc1nc(C)c(-c2csc(Nc3cc(OC)ccc3OC)n2)s1 (configuration not stated)	ELG1 DNA repair 18.4µM, FUS suppressor inconclusive
O=C(c1ccc(S(=O)(=O)NCC2CCCO2)cc1)N1CCN(c2cccc(Cl)c2)CC1 (configuration not stated)	ELG1 DNA repair 9.2µM
CCN1CCN(CCCN(Cc2ccco2)C(=S)Nc2ccccc2Cl)CC1	TRPV1 PAM 128
O=C(Nc1cccc(S(=O)(=O)N2CCCC2)c1)c1ccc(Cl)nc1	ELG1 DNA repair 9.2µM (no result: TRPV1 ag, TRPV1 PAM)
COc1cc(-c2nnc(SCC(=O)Nc3cccc(C#N)c3)o2)cc(OC)c1OC	none (no result: ELG1 DNA repair, TRPV1 ag, TRPV1 PAM, Giardia kill)
O=C(NCCNCCO)c1c(O)c2cccc3c2n(c1=O)CCC3	ELG1 DNA repair 6.51µM
COC(=O)c1c(C)sc(-c2c(-c3cccc(OC)c3)[nH]c3c2c(=O)[nH]c(=O)n3C)c1O	none (no result: ELG1 DNA repair, TRPV1 ag, TRPV1 PAM, Giardia kill)

Compound activity (PubChem BioAssay)
